Data from PubChem BioAssay (EPA / NIEHS).
The source made the active and inactive calls. The calls were made as follows: active = hit-call score of the fitted dose curve at least 0.9, where 1 is the maximum; inactive = score below 0.9.

Each molecule was assayed on Tumor necrosis factor (Homo sapiens) (UniProt P01375) (assay: BSK_LPS_TNFa: BioMAP Diversity Plus: LPS Assay for Tumour Necrosis Factor alpha (TNFa) Biomarker Activity (AID 2283085)). Conditions: primary human HUVEC with PBMC; actives raise or lower the signal.
Sequence of Tumor necrosis factor (Homo sapiens) (P01375 whole entry, looked up): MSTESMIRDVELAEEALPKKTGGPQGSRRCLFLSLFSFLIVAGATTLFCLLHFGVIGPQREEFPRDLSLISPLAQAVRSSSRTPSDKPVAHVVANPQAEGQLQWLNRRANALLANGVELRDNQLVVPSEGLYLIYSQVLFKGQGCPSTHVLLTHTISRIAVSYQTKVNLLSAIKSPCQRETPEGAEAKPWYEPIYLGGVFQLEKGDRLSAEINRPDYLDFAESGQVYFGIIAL
Experimental: BSK_LPS is a cell-based, multiplexed-readout assay that uses umbilical vein endothelium and peripheral blood mononuclear cells, a human vascular primary cell co-culture, with measurements taken at 24 hours after chemical dosing in a 96-well plate.BSK_LPS_TNFa is an assay component measured in the BSK_LPS assay. It measures TNF-a antibody related to regulation of gene expression using ELISA technology.Data from the assay component BSK_LPS_TNFa was analyzed into 1 assay endpoint. This assay endpoint, BSK_LPS_TNFa, was analyzed with bidirectional fitting relative to DMSO as the negative control and baseline of activity. Using a type of binding reporter, gain or loss-of-signal activity can be used to understand changes in the signaling as they relate to the gene TNF. Furthermore, this assay endpoint can be referred to as a primary readout, because this assay has produced multiple assay endpoints where this one serves a signaling function. To generalize the intended target to other relatable targets, this assay endpoint is annotated to the cytokine intended target family, where the subfamily is inflammatory factor.
The levels of cell surface (or secreted, indicated by the prefix "s") biomarker endpoints were measured by ELISA. Overt cytotoxicity to cells in confluent adherent cultures (all systems other than the BT system) was assessed by measuring total protein levels using sulforhodamine B (SRB) staining in parallel cultures at the time of biomarker measurements, indicated as SRB endpoints. For proliferation assays for adherent cell types, individual cell types are cultured at sub-confluence and relative cell numbers quantified by SRB staining at time points optimized for each system (48 h: 3C and CASM3C systems; 72 h: BT and HDF3CGF systems; 96 h: SAg system). SRB was performed by staining cells with 0.1% SRB after fixation with 10% TCA and reading wells at 560 nm.Viability and proliferation of PBMC (T cells) was quantified by Alamar Blue reduction for the SAg and BT systems. For PBMC viability (referred to as PBMC Cytotoxicity within the assay endpoint names), cells were plated (75,000/well in a 96-well plate) and then chemical samples added for 1 h before addition of activators, SEB and TSST-1 (20 ng/mL final concentration each). Cells were incubated for 90 h. Then, Alamar Blue (20 uL/well) (Invitrogen, Cat DAL1100) was added for 6 h, and the plates were read with a fluorescence microplate reader at 546/580 nm (excitation/emission). For PBMC proliferation, cells were plated and activated as above but incubated for only 16 h prior to addition of Alamar Blue. Plates were read after 6 h.

Structure (SMILES) | outcome | AC50
NCCO | inactive | –
CN1CCCC1=O | inactive | –
CCCCOC(=O)CCCCCCCCC(=O)OCCCC | inactive | –
CC1(C)NC(=O)NC1=O | inactive | –
CCCCc1ccc2c(n1)[C@@H](c1ccc(OC)cc1C[C@H](C)C(=O)O)[C@H](C(=O)O)[C@H]2c1ccc2c(c1)OCO2 | inactive | –
Cc1cc(NC(=O)C(=O)O)cc(C)c1Oc1ccc(O)c2c1CCC2 | – | 0.844 µM (active)
NCC1(Cc2noc(=O)[nH]2)CCCCC1 | inactive | –
CCCCC(CC)COC(=O)CC(C(=O)OCC(CC)CCCC)S(=O)(=O)O (stereo not given) | inactive | –
CCCCCCOCCO | inactive | –
Cc1cccc([N+](=O)[O-])c1C | inactive | –
c1cc(-c2ccncc2)ccn1 | inactive | –
CCCCCCCCCCC | inactive | –
Cc1c(C(=O)O)c(O)cc2c1C(=O)c1c(O)c([C@@H]3O[C@H](CO)[C@@H](O)[C@H](O)[C@H]3O)c(O)c(O)c1C2=O | inactive | –
O=[N+]([O-])C(CO)(CO)CO | inactive | –
Cc1ccc(N(C)C)cc1 | inactive | –
FC(F)(F)C(F)(F)C(F)(F)C(F)(F)C(F)(F)C(F)(F)CCI | inactive | –
Oc1ccc2c(c1)OC[C@@H](N1CCC(O)(c3ccc(F)cc3)CC1)[C@H]2O | inactive | –
CC(=O)OCCOCCOCCOC(C)=O | inactive | –
CCc1c(C(=O)NN2CCCCC2)nn(-c2ccc(Cl)cc2Cl)c1-c1ccc(Br)cc1 | inactive | –
C[C@]12C=CC(=O)C=C1CC[C@@H]1[C@@H]2C(=O)C[C@@]2(C)[C@H]1CC[C@]2(O)C(=O)CO | inactive | –

Structure (SMILES) | outcome | AC50
COCCOC[C@H](CC1(C(=O)NC2CCC(C(=O)O)CC2)CCCC1)C(=O)Oc1ccc2c(c1)CCC2 (stereo not given in full) | inactive | –
CC(C)c1ccc(C(=O)N=C(N)N)cc1S(C)(=O)=O | inactive | –
CCCCCCC(=O)OCC | inactive | –
COc1ccc(C)cc1N | inactive | –
Cc1ccc(C)c(O)c1C | inactive | –
CCCCCC(=O)O | inactive | –
Cc1ccc(Cl)cc1 | inactive | –
Cc1ccc(C(C)C)c(O)c1 | inactive | –
CCOc1ccc2c(c1)C(C)=CC(C)(C)N2 | – | 3.97 µM (active)
O=C(O)Cc1ccccc1Nc1c(Cl)cccc1Cl | – | 20 µM (active)
C[Si]1(C)O[Si](C)(C)O[Si](C)(C)O[Si](C)(C)O1 | inactive | –
O=C(O)CCCCC(=O)O | inactive | –
CCCc1cc(=O)[nH]c(=S)[nH]1 | inactive | –
C1CCC(SSC2CCCCC2)CC1 | – | 32.5 µM (active)
CC(=O)OC/C=C(\C)CCC=C(C)C | inactive | –
Cc1cccc(C)c1O | inactive | –
Cc1oc(-c2ccccc2)nc1CCOc1cccc2c1ccn2CCC(=O)O | – | 0.655 µM (active)
Cc1nc(C)nc(N2C[C@@H](C)N(c3ccnc([C@@H](C)O)n3)[C@@H](C)C2)n1 | inactive | –
CC(=O)C(C)=CC1C(C)=CCCC1(C)C (stereo not given) | inactive | –
O=c1[nH]cc(F)c(=O)[nH]1 | inactive | –
